This is an account of results in PubChem BioAssay (EPA / NIEHS).

Test [1] can be described thus: TOX21_p53_BLA_p2_viability: Viability Assessment in the Tox21 HCT-116 p53 Agonism Beta-lactamase Assay, Phase 2 (AID 2283591).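 Note: compound exposure lasted 16 h at 37 °C; actives lower the ATP signal meaning cytotoxicity.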 In short, it runs like this: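 Cytotoxicity readout: CellTiter-Glo ATP luminescence, 30 min at room temperature, after the beta-lactamase read. Cells were HCT116 exposed 16 h at 37C to compounds pin-transferred at 217-fold dilution from DMSO stocks.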

The nature of test [2]: ATG_XTT_Cytotoxicity: Cytotoxicity Assessment in the Attagene TRANS-FACTORIAL HepG2 Assay (AID 2283584).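 For AC50: XTT signal for cell number as viability in transfected HepG2 cells; cells exposed to compound for 24 h before reading; active means loss of viability signal versus DMSO baseline.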 Put shortly: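 HepG2 cells transiently transfected with GAL4-UAS multiple reporter units, dosed 24 h; cytotoxicity read by XTT as loss of signal versus DMSO baseline.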

“And” between values parts separate entries of the source, which are not always exact repeats. Identical values can stand only once. Results filed as inconclusive are left out. The source made the active and inactive calls. Rule for the calls: active = hit-call score of the fitted dose curve at least 0.9, where 1 is the maximum; inconclusive = response in the unintended direction; inactive = score below 0.9.

Turning to `Nc1ccc(Br)cc1`, the call in test [1] was inactive.

Take `O=C(O)COc1ccc(Cl)cc1`: the result in test [2] and in test [1] was inactive.

On to `CCOC(=O)OC1=C(c2cc(C)ccc2C)C(=O)NC12CCC(OC)CC2` (centres undefined), for which the compound was classed as inactive in test [2] and in test [1].

One may read the AC50 as the concentration at which the activity in the assay is half-maximal. Take `CCC[CH2][Sn]([Cl])([Cl])[CH2]CCC`: in test [1], the AC50 was 552 nM (active) and 2.76 µM (active).

As for `Cc1c([N+](=O)[O-])c(C)c([N+](=O)[O-])c(C(C)(C)C)c1[N+](=O)[O-]`, the compound was classed as inactive in test [2] and in test [1].

Turning to `O=C(CCl)Nc1ccccc1`, the compound was called inactive in test [2] and in test [1].

With `CCOC(=O)CC(=O)CCl`, the call in test [2] and in test [1] was inactive.

For the compound `C=CC(=O)[O][Sn]([CH2]CCC)([CH2]CCC)[CH2]CCC`, the AC50 in test [2] was 1090 nM (active); in test [1], 1.86 µM (active).

Turning to `CC(C)(c1ccccc1)c1cc(-n2nc3ccccc3n2)c(O)c(C(C)(C)c2ccccc2)c1`, the compound was classed as inactive in test [1].

For the compound `OCCCCO`, the compound was called inactive in test [1].

Turning to `CN(C)[C@@H]1C(=O)C(C(N)=O)=C(O)[C@@]2(O)C(=O)C3=C(O)c4c(O)ccc(Cl)c4[C@@](C)(O)[C@H]3C[C@@H]12`, the compound was classed as inactive in test [2] and in test [1].

Take `CC(C=O)Cc1ccc2c(c1)OCO2` (centres undefined): the call in test [1] was inactive.

In the case of `O=C=Nc1ccc(Cl)cc1`, the call in test [1] was inactive.

For `O=C(Cc1ccccc1)OCCc1ccccc1`, the compound was classed as inactive in test [1].

With `c1ccc(-c2cccc(-c3ccccc3)c2)cc1`, the call in test [1] was inactive.

Take `[F][Sn]([c]1ccccc1)([c]1ccccc1)[c]1ccccc1`: the half-maximal activity concentration (AC50) in test [2] was 1350 nM (active); in test [1], 1.6 µM (active).
